Bioassay records: PubChem BioAssay, National Center for Advancing Translational Sciences (NCATS)
Shown are actives, neighbours in structure and some others; about 9.5% of the full set was active somewhere.
Pf growth 48h – inhibits P. falciparum growth in the first generation, 48 h. P. falciparum luciferase growth in erythrocytes, 48 h. Potency, µM (series often up to 28.7 µM), for inactives: top-dose activity change, negative = inhibition, hits mostly inhibitors. actives 5.9% (n = 310,000). AID 504832; also: % is scaled to controls: 0 for no effect and ±100 for the full control effect
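Erythrocytes infected with P. falciparum carrying an integrated firefly luciferase reporter (2% hematocrit, 0.1% parasitemia final) were exposed to compounds in RPMI 1640 with 0.5% Albumax at 37 C, 5% CO2. Growth inhibition was scored as reduced luminescence.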
Pf growth 96h – P. falciparum growth inhibition at 96 hours. P. falciparum luciferase reporter growth, 96 h. Potency, µM (series often up to 28.7 µM), without a hit: top-dose activity change, negative = inhibition, most hits filed as inhibitors. actives 6.9% (n = 320,000). AID 504834; also: % is scaled to controls: 0 for no effect and ±100 for the full control effect
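Compounds incubated with erythrocytes infected by luciferase-expressing P. falciparum (2% hematocrit, 0.05% parasitemia final) for 96 hours, 37 C in 5% CO2. Growth inhibition scored as decreased luciferase luminescence.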
SARS PLP yeast – SARS-CoV PLP inhibition in yeast; AID 485353; Potency, µM (top dose mostly 32.9 µM), inactives show at the highest dose activity, positive = growth rescue, usual class: activators; S. cerevisiae expressing SARS-CoV PLpro, growth rescue; actives 0.19% (n = 330,000); calls by dose curve; also: 0% is about no effect; nearly all actives have a fitted effect of over 55% in size
NS1 function inh – influenza NS1 inhibition | Potency, µM (doses to about 46.1 µM), for inactives: at the highest dose activity, positive = more growth | actives 0.4% (n = 270,000); calls by dose curve; also: actives are rising curves; nearly all actives have a fitted effect of over 50% in size
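Compounds were scored for reversing the slow growth caused by influenza A NS1 in S. cerevisiae, measured by optical density at 600 nm. Assay medium contained 2% galactose at pH 6.0; NS1-free yeast of the same strain were the positive control.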
RE007 growth inh – less growth of the S. pombe RE007 Vpr strain | S. pombe RE007 Vpr strain, BacTiter-Glo ATP luminescence, 24 h | Potency, µM (series often up to 92.2 µM), for inactives: at the highest dose activity change, negative = less growth, usual class: inhibitors | actives 0.21% (n = 360,000); active = well fitted falling curve with a large enough effect; inconclusive = small, poorly fitted or top-dose-only effect; inactive = no such curve, though single readings can be large or run the other way; also: % is scaled to controls: 0 for no effect and ±100 for the full control effect; nearly all actives have a fitted effect of over 50% in size
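Fission yeast RE007 carrying one integrated HIV-1 vpr copy, seeded at OD 0.01 in PMG+AL medium with 23 nL pinned compound. Grown 24 h at 30 degrees; viability read by BacTiter-Glo luminescence after 5 min.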
The depositor's hits bear a star; ? = inconclusive; . = no result shown; [ ] = dose if it differs, or a comment. Unless noted, calls follow the shape of the dose curve; as a rule, active = well fitted inhibition curve with a large enough effect; inconclusive = small, poorly fitted or top-dose-only effect, or another doubt; inactive = no such curve, though single readings can be large or run the other way. Potency is read from the fitted curve at half-maximal effect.

SMILES	Pf growth 48h	Pf growth 96h	SARS PLP yeast	NS1 function inh	RE007 growth inh
Cc1cc(NC(=O)CSc2nc3c([nH]c4ccccc43)c(=O)n2-c2ccccc2F)no1	13.1µM*	13.1µM*	5.0%	-33.3%	-14.2%
COc1ccc(CNC(=O)CCN2C(=O)[C@@H]3Cc4ccccc4CN3C2=O)cc1	16.3%	?	4.8%	2.1%	7.6%
O=C1CC(c2ccccc2)CC(O)=C1C=Nc1ccccc1Cl (stereo unspecified)	20.0%	?	-15.9%	19.6%	-21.5%
C/C(=N\NC(=O)c1cccnc1)c1cc2ccccc2o1	7.3%	?	0.7%	.	-2.2%
Cc1cc(C)nc(NC(=NCCc2c[nH]c3ccccc23)NC(=O)Nc2ccccc2)n1	5.22µM*	4.65µM*	-13.4%	23.2%	3.9%
Cc1cc(C(=O)Nc2ccccc2C(F)(F)F)no1	1.7%	10.4µM*	-0.5%	-5.3%	-13.8%
COc1ccc(OC)c(S(=O)(=O)N/N=C\c2cn(CC(N)=O)c3ccccc23)c1	6.4%	2.7%	-4.2%	-8.2%	?
N=c1c(C(=O)NCc2ccc3c(c2)OCO3)cc2c(=O)n3ccccc3nc2n1CC1CCCO1 (stereo unspecified)	?	?	-13.8%	-2.2%	-3.9%
O=C(O)CSCCc1ccccc1	.	.	.	0.0%	.
Cc1cc(O)c(-c2cc(C(=O)Nc3sc4c(c3C(=O)NCc3ccco3)CCC4)[nH]n2)cc1C	1.17µM*	1.85µM*	-0.3%	?	-0.9%
O=C(Nc1ccccc1C(=O)O)c1cccc(NC(=O)c2ccccc2Cl)c1	15.2%	10.4µM*	-3.5%	1.9%	-13.5%
COc1ccc(Nc2nc3[nH]c(=O)cc(O)c3s2)cc1	?	?	-0.8%	.	-8.1%
COc1ccccc1N=C1SC(C(=O)Nc2ccc(F)cc2)CC(=O)N1C (stereo unspecified)	10.4µM*	?	4.5%	-32.1%	17.1%
CCOc1ccccc1N1CCN(C(=O)c2cc(-c3cccnc3)nc3c(Cl)cccc23)CC1	3.29µM*	4.1%	13.1%	14.0%	3.1%
C=CCn1c2ccccc2c(=O)c2cc(C#Cc3ccsc3)ccc21	0.0465µM*	0.329µM*	-11.9%	-13.2%	.
CCC(=O)N(Cc1cc2ccc(C)cc2[nH]c1=O)c1ccccc1OC	?	?	3.1%	?	0.6%
N[C@@H](CSCc1ccccc1)C(=O)O	.	.	.	4.5%	.
CCOc1ccc(N(C)S(=O)(=O)c2ccc(C)c(C(=O)NCc3ccccc3OC)c2)cc1	11.7µM*	9.28µM*	-0.4%	.	-11.2%
Cc1cc(C(=O)COC(=O)c2ccc(O)cc2O)c(C)n1-c1ccc(OC(F)F)cc1	9.28µM*	?	-3.6%	.	4.0%
O=C(O)CC(CC(=O)NCC(O)c1ccccc1)c1ccccc1 (stereo unspecified)	2.6%	30.4%	0.7%	-0.9%	.
COc1ccccc1N(C)S(=O)(=O)c1ccc(C)c(C(=O)Nc2nccs2)c1	11.7µM*	?	-1.9%	.	-1.6%
Nc1nc(NCCO)nc(NC2CCCCC2)c1[N+](=O)[O-]	.	5.22µM*	1.4%	-2.5%	13.8%
O=c1c2ccccc2c(C=Nc2cccc(S(=O)(=O)NCc3ccco3)c2)c(O)n1-c1ccc(Cl)cn1	14.7µM*	?	3.3%	27.7%	0.8%
O=c1c(-c2ccccc2Cl)coc2c(CN3CCCCC3)c(O)ccc12	?	?	2.6%	3.5%	9.6%
CP(C)(=O)CCP(=O)(c1ccccc1)c1ccccc1	16.5%	7.9%	13.9%	16.1%	-9.0%
SMILES	Pf growth 48h	Pf growth 96h	SARS PLP yeast	NS1 function inh	RE007 growth inh
CN1CCN(C(=O)c2cc3ccccc3cc2O)CC1	?	-23.2%	1.2%	.	-11.5%
Cc1cc(C)c2c(CC(=O)NC3CCS(=O)(=O)C3)coc2c1 (stereo unspecified)	22.2%	?	-2.0%	-4.9%	4.2%
O=c1[nH]c(C2CCN(S(=O)(=O)Cc3ccccc3)CC2)nc2c1nnn2Cc1ccccc1	9.28µM*	13.2%	5.7%	7.6%	20.7%
Cc1cc(-c2n[nH]c(=S)n2/N=C/C(Cl)=C/c2ccccc2)n[nH]1	-16.3%	?	-20.0%	?	.
COc1ccc(-c2cc(C(=O)N(C)CC(=O)Nc3ccccc3Br)c3ccccc3n2)cc1OC	8.28µM*	9.28µM*	-7.4%	.	4.9%
C[n+]1c(-c2ccccc2)cc(CCCCc2cc(-c3ccccc3)[n+](C)c(-c3ccccc3)c2)cc1-c1ccccc1	13.1µM*	0.928µM*	-1.3%	.	-25.4%
CC(=O)N1c2ccc(S(=O)(=O)N3CCCC3)cc2CC1C(=O)NCc1ccc(N(C)C)cc1 (stereo unspecified)	-13.2%	6.57µM*	2.7%	-2.9%	-8.2%
COC(=O)c1[nH]c2ccccc2c1NC(=O)CN1CCN(c2cccc(Cl)c2)CC1	3.29µM*	3.8%	1.0%	-51.5%	-0.3%
Cc1ccc(Oc2nc3ccccn3c(=O)c2/C=C(\C#N)C(=O)NC2CCS(=O)(=O)C2)c(C)c1 (stereo unspecified)	?	10.4µM*	3.3%	1.4%	-13.7%
NCCSCCc1ccccc1	.	.	.	1.4%	.
CC(C)Cn1c(/C=N/Nc2nc3ccccc3[nH]2)nc2ccccc21	3.7µM*	0.465µM*	-87.7%	-21.6%	-4.5%
C[C@@H](C(=O)Nc1ccc2ccccc2c1)[C@H]1C[C@]1(C)[C@H](NC(=O)c1cnccn1)c1ccccc1	2.94µM*	1.47µM*	-2.7%	1.0%	7.0%
O=C(NNC(=O)C12CC3CC(CC(C3)C1)C2)c1cnccn1	?	?	?	3.4%	?
C/C(Cn1nnc([N+](=O)[O-])n1)=N\NC(=O)c1ccccc1	?	14.7µM*	8.7%	-1.1%	-23.5%
Cc1nc(C)c(-c2ccc(SCC(=O)Nc3ccc(C)c(Cl)c3)nn2)s1	16.2%	-29.7%	3.7%	3.5%	-6.7%
Cc1cccc(NC(=O)CCN2CCCCC2)c1	8.8%	286.6%	5.9%	-1.2%	-0.4%
COc1ccc(OC)c(C2=Nn3c(nnc3C3CCCCC3)SC2)c1	?	9.28µM*	-0.5%	-6.7%	7.5%
CN1CCc2c(sc(NC(=O)C3CCCN3S(=O)(=O)c3ccc(Cl)s3)c2C(N)=O)C1 (stereo unspecified)	?	?	5.0%	.	2.8%
COc1cccc(NC(=O)CSc2nnc(-c3ccoc3C)n2C)c1	6.9%	?	-2.1%	-3.3%	5.7%
CC(=O)Oc1ccccc1Cn1c(C)c(C(=O)NCc2ccccc2C(F)(F)F)sc1=O	.	.	.	.	1.4%[18.4 µM]
O=C(O)c1ccc2c(c1)C(=O)N([C@@H](Cc1ccc(O)cc1)C(=O)O)C2=O	-21.6%	14.9%	0.4%	.	.
O=C(Nc1ccc(Oc2ccccc2)cc1)c1csc([C@H]2C[C@H](O)[C@@H](CO)O2)n1	.	.	.	.	13.8%[18.4 µM]
CN(C)c1nc(NCc2ccccc2)nc(SCC(=O)Nc2ccccc2)n1	?	?	6.5%	9.8%	5.6%
N=c1c(C(=O)NCc2ccc(F)cc2)cc2c(=O)n3ccccc3nc2n1CC1CCCO1 (stereo unspecified)	11.7µM*	0.9%[5.75 µM]	0.6%	2.0%	12.9%
